The nature of assay [1]: StAR promoter reporter inhibitors, counter-screen for LRH-1 inverse agonist project, cell-based, luminescence, high throughput (AID 651611; in the data active = inhibition above about 28%). The settings on record: StAR promoter luciferase reporter counterscreen, at 3.6 µM, active compounds read high.
Assay [2] concerns the target Nuclear receptor subfamily 5 group A member 2 (Homo sapiens) (UniProt O00482). The assay is described as follows: LRH-1 (NR5A2) inverse agonists, retest, confirmation, cell-based, luminescence (AID 651613; in the data active = inhibition above about 42%;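 note: HEK293T cells co-transfected with LRH-1 and StAR promoter luciferase reporter; 0% = vehicle wells and 100% = parental cells lacking receptor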). The following applies: cell-based LRH-1 luciferase reporter, inverse agonism; at 3.6 µM; active compounds read high.
Assay [3] addresses Steroidogenic factor 1 (Homo sapiens) (UniProt Q13285). As to the kind of experiment: SF1 (NR5A1) inverse agonists, counter-screen for LRH-1 inverse agonist project, cell-based, luminescence, high throughput (AID 651614).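 Note: cells cotransfected with StAR promoter reporter and SF1 expression vector; 0% = vehicle on cells with receptor and 100% = vehicle on cells lacking receptor.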 The settings on record: cell-based SF1 luciferase reporter, at 3.6 µM, active compounds read high.
Assay [4] can be described thus: VP16 transactivation reporter inhibitors, counter-screen for LRH-1 inverse agonist project, cell-based, luminescence, high throughput (AID 651615; in the data active = inhibition above about 33%). The settings on record: Gal4-VP16 luciferase reporter cells, at 3.6 µM, active compounds read high.

Unmarked numbers belong to inactive results. Calls of active or inactive are those of the source. Cut-off read from the data, not from the text of the source, unless noted: active = inhibition above about 44%; inactive = the rest.

Chain of Nuclear receptor subfamily 5 group A member 2 (Homo sapiens) (O00482 whole entry, looked up): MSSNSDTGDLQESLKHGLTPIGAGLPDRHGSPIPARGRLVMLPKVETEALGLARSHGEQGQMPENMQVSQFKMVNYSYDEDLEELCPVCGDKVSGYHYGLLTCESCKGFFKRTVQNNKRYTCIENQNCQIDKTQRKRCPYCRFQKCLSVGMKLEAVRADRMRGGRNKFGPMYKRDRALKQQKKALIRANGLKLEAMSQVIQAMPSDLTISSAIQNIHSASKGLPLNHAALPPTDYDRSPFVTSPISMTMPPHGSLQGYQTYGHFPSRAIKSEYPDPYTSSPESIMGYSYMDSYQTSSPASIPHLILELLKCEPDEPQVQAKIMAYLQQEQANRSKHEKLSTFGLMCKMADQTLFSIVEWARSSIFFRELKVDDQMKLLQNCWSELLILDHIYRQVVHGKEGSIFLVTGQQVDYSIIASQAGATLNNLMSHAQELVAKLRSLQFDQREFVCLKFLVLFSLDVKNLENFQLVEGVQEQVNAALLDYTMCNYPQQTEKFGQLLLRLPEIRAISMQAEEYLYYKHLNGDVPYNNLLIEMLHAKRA
Chain of Steroidogenic factor 1 (Homo sapiens) (Q13285 whole entry, looked up, the tested form may be a part): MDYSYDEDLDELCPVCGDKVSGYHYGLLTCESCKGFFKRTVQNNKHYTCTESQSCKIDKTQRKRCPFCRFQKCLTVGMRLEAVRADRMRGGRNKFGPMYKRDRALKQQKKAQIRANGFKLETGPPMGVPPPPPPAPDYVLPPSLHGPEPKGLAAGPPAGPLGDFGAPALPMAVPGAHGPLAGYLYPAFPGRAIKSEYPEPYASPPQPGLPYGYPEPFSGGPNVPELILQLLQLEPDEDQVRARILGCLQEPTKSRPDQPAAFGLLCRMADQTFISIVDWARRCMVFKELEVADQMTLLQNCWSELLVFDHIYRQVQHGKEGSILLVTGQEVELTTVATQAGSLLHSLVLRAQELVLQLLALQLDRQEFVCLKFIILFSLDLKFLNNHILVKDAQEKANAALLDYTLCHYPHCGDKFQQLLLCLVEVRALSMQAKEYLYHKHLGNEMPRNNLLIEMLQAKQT

In the case of `COc1ccc2c(c1)C1C=CCC1C(c1cc3c(cc1Br)OCO3)N2` (stereo unspecified), the inhibition in assay [1] was -3.15%; in assay [2], 37%; in assay [3], 30.1%; in assay [4] it was -14.3%.

Take `CCCc1cc(=O)oc2c(C)c(OCC(=O)NC3CC(C)(C)NC(C)(C)C3)ccc12`: the inhibition in assay [1] is 6.86%; in assay [2], 53% (active); in assay [3], 59% (active); in assay [4], 9.82%.

Regarding `Cc1ccnc2nc(C(=O)OCC(=O)Nc3ccc([N+](=O)[O-])cc3Br)nn12`, the inhibition was 9.71% in assay [1], 38.9% in assay [2], 32.1% in assay [3] and -0.95% in assay [4].

In the case of `CC1(C)Cc2ccccc2/C(=C/C(=O)c2ccccc2)N1`, the inhibition in assay [1] is 0.1%; in assay [2] it was 39%; in assay [3], 36.2%; in assay [4] it was 15.6%.

Regarding `Cc1cccc(NC(=O)CSc2nc3[nH]ncc3c(=O)[nH]2)c1C`, the inhibition in assay [1] is 11.6%; in assay [2] it was 56.4% (active); in assay [3], 52.2% (active); in assay [4], -4.74%.

Take `COc1cc(C(=O)OCC(=O)Nc2ccc(N3CCOCC3)cc2)ccc1OCC(C)C`: the inhibition in assay [1] is 14.1%; in assay [2] it was 54.5% (active); in assay [3], 65.5% (active); in assay [4], -7.28%.

`CCCc1cc(=O)oc2cc(C)cc(OCC(=O)NC3CC3)c12`: the inhibition is 2.08% in assay [1], 59.5% (active) in assay [2], 62.1% (active) in assay [3] and -6.08% in assay [4].

As to `O=C(CCl)N1CCN(C(=O)C2COc3ccccc3O2)CC1` (stereo unspecified), the inhibition was 18.7% in assay [1], 57.3% (active) in assay [2], 57.3% (active) in assay [3] and -13.5% in assay [4].

In the case of `CCC(=O)Nc1ccc(NC(=O)CSc2nc3c(c(=O)n(C)c(=O)n3C)n2CC)cc1`, the inhibition in assay [1] is 34.6% (active); in assay [2], 58.8% (active); in assay [3], 58.3% (active); in assay [4], -17.8%.

In the case of `CCCc1nc2cc(C)c(Br)c(C)n2c1Cc1ccc(OC)cc1C`, the inhibition is 15.2% in assay [1], 48.3% (active) in assay [2], 45.3% (active) in assay [3] and 5.35% in assay [4].

Take `Cc1onc(NC(=O)c2ccc([N+](=O)[O-])o2)c1Br`: the inhibition in assay [1] was 4.26%; in assay [2] it was 64.9% (active); in assay [3], 58.4% (active); in assay [4], -9.49%.

As to `Cc1ccc2c(c1)N(C)/C(=C/c1cccc[n+]1C)S2`, the inhibition in assay [1] is 28% (active); in assay [2], 61.8% (active); in assay [3], 64% (active); in assay [4], 67% (active).

As to `COc1cccc2c1C1COC3C4CC(C(=O)O)C(C(C2)N13)N4C` (stereo unspecified), the inhibition in assay [1] was 29.8% (active); in assay [2] it was 45.4% (active); in assay [3], 72.3% (active); in assay [4] it was -10.2%.

As to `Cc1onc(-c2ccccc2)c1C(=O)O/N=C(\N)c1ccc([N+](=O)[O-])o1`, the inhibition in assay [1] was 11.5%; in assay [2] it was 64.5% (active); in assay [3], 61.9% (active); in assay [4], -9.42%.

Turning to `Cc1nn(C)c(C)c1CN(Cc1nc(CCC(C)C)no1)C(C)C`, the inhibition in assay [1] is 20.7%; in assay [2], 59.6% (active); in assay [3], 54.2% (active); in assay [4] it was 52.8% (active).

For `CCCc1cc(=O)n2nc(N3CCC(C(=O)N4CCN(c5ccc(OC)cc5)CC4)CC3)sc2n1`, the inhibition in assay [1] was 12.6%; in assay [2], 56.5% (active); in assay [3], 55.1% (active); in assay [4] it was 49.8% (active).

Take `O=C(Nc1cc(Cl)ccc1-n1cncn1)c1ccc([N+](=O)[O-])s1`: the inhibition in assay [1] was 23.2%; in assay [2], 68.4% (active); in assay [3], 69.2% (active); in assay [4] it was -10.3%.

For `N#CCc1ccc(OCCCN2CCC(C(O)(c3ccccc3)c3ccccc3)CC2)cc1`, the inhibition in assay [1] is 8.39%; in assay [2] it was 40.8%; in assay [3], 27.8%; in assay [4], 12.4%.

Turning to `COc1cc2c(cc1OC)CN(C(=O)Cn1ccccc1=O)CC2`, the inhibition in assay [1] was 16.3%; in assay [2] it was 56.6% (active); in assay [3], 57.1% (active); in assay [4], 6.2%.

Regarding `Cc1onc(-c2ccccc2Cl)c1-c1nc(-c2ccncc2)no1`, the inhibition in assay [1] is 7.38%; in assay [2], 58.1% (active); in assay [3] it was 52.9% (active); in assay [4], 18.2%.

As for `O=C(Nc1ccc(N2CCN(C(=O)c3ccco3)CC2)cc1)c1ccc2c(c1)OCO2`, the inhibition in assay [1] is 23.4%; in assay [2] it was 48.3% (active); in assay [3], 50.7% (active); in assay [4], 60.5% (active).

As to `COc1ccccc1-c1cc(NC(C)=O)c2ncc(-c3ccc(S(C)(=O)=O)cc3)n2c1`, the inhibition in assay [1] was 23.8%; in assay [2], 49.3% (active); in assay [3], 48.6% (active); in assay [4] it was -21.1%.

For `CC(=O)N1c2ccc(S(=O)(=O)N3CCC(C(=O)Nc4cccc(C)n4)CC3)cc2CC1C` (stereo unspecified), the inhibition in assay [1] is 18%; in assay [2], 57.1% (active); in assay [3] it was 54.1% (active); in assay [4], 51.9% (active).

As to `CC(C)=NOc1cc(NC(=O)CCl)cc([N+](=O)[O-])c1`, the inhibition is 37.5% (active) in assay [1], 56.3% (active) in assay [2], 56.4% (active) in assay [3] and 13% in assay [4].
